From PubChem BioAssay (NCI)
This is part of a sample that, as a whole, favours compounds with a hit. Of some 79,000 tested, about 15% had one in any assay. Cut-off read from the data, not from the text of the source: active = growth inhibition above about 70%; inactive = the rest.

Legend:
[1] = NCI Yeast Anticancer Drug Screen. Data for the rad50 strain (AID 155);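 note: 0% = growth of vehicle-only cultures of the same strain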; details: S. cerevisiae rad50 strain growth inhibition; at 50.0 µM; stronger effect = higher value
Procedure, shortened: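 Readout: growth inhibition relative to vehicle-treated cultures. Compound exposure was carried out in a genetically defined yeast strain deficient in DNA damage repair.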

[2] = NCI Yeast Anticancer Drug Screen. Data for the mec2-1 strain (AID 157); details: S. cerevisiae mec2-1 strain, at 50.0 µM, stronger effect = higher value
Procedure, shortened: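 mec2-1 yeast strain, carrying an alteration in DNA damage repair or cell cycle control, was exposed to compounds; growth inhibition was measured relative to vehicle-treated controls.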

[3] = NCI Yeast Anticancer Drug Screen. Data for the sgs1 mgt1 strain (AID 161);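 note: 0% = growth of cultures given vehicle only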; details: S. cerevisiae sgs1 mgt1 strain, at 50.0 µM, stronger effect = higher value
Procedure, shortened: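 Yeast cells carrying a defined DNA-repair defect were exposed to test compounds. Growth inhibition was measured relative to vehicle-treated controls.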

[4] = NCI Yeast Anticancer Drug Screen. Data for the cln2 rad14 strain (AID 165);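 note: 0% = growth equal to vehicle treated cultures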; details: S. cerevisiae cln2 rad14 strain, at 50.0 µM, stronger effect = higher value
Procedure, shortened: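 Yeast carrying cln2 and rad14 alterations (cell cycle control and DNA damage repair) were exposed to compounds. Growth inhibition was measured against vehicle-treated controls.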

[5] = NCI Yeast Anticancer Drug Screen. Data for the bub3 strain (AID 167); details: S. cerevisiae bub3 mutant strain, at 50.0 µM, stronger effect = higher value
Procedure, shortened: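 Readout: yeast growth inhibition, expressed relative to vehicle-only wells. The test organism is a mutant strain from a panel with lesions in DNA repair or checkpoint genes.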

[6] = NCI Yeast Anticancer Drug Screen. Data for the mlh1 rad18 strain (AID 175); details: S. cerevisiae mlh1 rad18 strain growth inhibition; at 50.0 µM; stronger effect = higher value
Procedure, shortened: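 Growth inhibition of the yeast strain was measured after compound exposure and expressed relative to vehicle-treated controls. The strain carries defined defects in DNA damage repair.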

Measured: growth inhibition

CC1OCOC1C1OCOCC1OC(=O)c1ccccc1 (centres undefined)
inactive: [1] -5.6% | [2] -5.5% | [3] -15.2% | [4] -14.8% | [5] 25.2% | [6] -5%

Cc1cc(C)n(C2=NCCN2)n1
inactive: [1] -26.1% | [2] -33.7% | [3] -14.1% | [4] -33.2% | [5] 4.2% | [6] -17.6%

CCCCCCCC/C(C=O)=C\c1ccc(C)cc1
inactive: [1] 53% | [2] 33.8% | [3] 55% | [4] 51.7% | [5] 66% | [6] 62.6%

CC(C)(O)/C1=C/C=C/CCCCCCCCCC1
inactive: [1] 13.8% | [2] 14.9% | [3] 50.1% | [4] 5.75% | [5] 14.8% | [6] 16.9%

CCCCCCCCCCCCCCCCOc1ccccn1
inactive: [1] -9.75% | [2] -20.6% | [3] -14.8% | [4] -18.8% | [5] -21.6% | [6] -6.9%

CC1=NC(C(=O)O)C(C)(C)S1 (centres undefined)
inactive: [1] 2.6% | [2] -8.3% | [3] -22.2% | [4] -0.95% | [5] -3.4% | [6] -6%

O=c1[nH]nc(-c2ccccc2)n1/N=C/c1c(O)ccc2ccccc12
inactive: [1] 8.15% | [2] 17.9% | [3] 9.15% | [4] 13.3% | [5] 15.4% | [6] 24.6%

Cc1nc(C)c(C(=O)NNC(=O)C[n+]2ccccc2)cc1C(=O)NNC(=O)C[n+]1ccccc1
inactive: [1] -27.6% | [2] -4.15% | [3] -11.4% | [4] 11.7% | [5] -12.4% | [6] -25.1%

COc1ccc(NC(C)=O)cc1Br
inactive: [1] -12.8% | [2] -40.5% | [3] -11.1% | [4] -16.8% | [5] -17.6% | [6] -20.9%

CCCCCCCCCCCc1cc(=O)c2c(O)cccc2o1
inactive: [1] -5% | [2] -28.6% | [3] 9.55% | [4] -3.9% | [5] 4% | [6] -14.4%

CC(=O)Nc1ccc([N+](=O)[O-])cc1[N+](=O)[O-]
inactive: [1] 3.35% | [2] -10.9% | [3] -4.05% | [4] -37.9% | [5] -15.6% | [6] 3.95%

CCCCCCCCCCCCCCCCCC(=O)O
inactive: [1] -5.2% | [2] -17.4% | [3] 0.1% | [4] -5.75% | [5] -17.1% | [6] 6.05%

Nc1cccc(C(=O)O)c1C(=O)O
inactive: [1] 19.7% | [2] 15.7% | [3] 25% | [4] -1.7% | [5] -4.2% | [6] 20.9%

CCCCOC(C)OCCCC
inactive: [1] 9.3% | [2] -6.35% | [3] -3.4% | [4] 5.2% | [5] 5.65% | [6] -17%

CCN(CC)C(=O)Cc1ccc2c3c(cccc13)CC2
inactive: [1] -2.45% | [2] -2.05% | [3] -1.75% | [4] -0.75% | [5] 1.6% | [6] 11.6%

CCOC(=O)C1C(=S)NC(=O)C1C#N (centres undefined)
inactive: [1] 0.3% | [2] -0.05% | [3] 1.35% | [4] 0.75% | [5] 11.3% | [6] -4.7%

Cc1ccc(S(=O)(=O)OCC23CCC(CC2)CC3)cc1
inactive: [1] -30% | [2] -9.85% | [3] -26.2% | [4] -3.5% | [5] 39.6% | [6] -1.2%

CCCCCCCCCCCCCCCC(=O)O[C@@H]1[C@@H](C)[C@@]2(O)[C@@H](C=C(CO)C[C@]3(O)C(=O)C(C)=C[C@@H]23)[C@H]2[C@]1(OC(C)=O)[C@]2(C)CO
inactive: [1] 14.8% | [2] 2.75% | [3] 20.1% | [4] 30.9% | [5] 21.1% | [6] -71.2%

O=[N+]([O-])c1ccc(C=C2C=c3ccccc3=C2)cc1
inactive: [1] 5.8% | [2] 1.1% | [3] -14.4% | [4] -28.9% | [5] 5.3% | [6] 7.3%

C(=C/c1ccccc1)/CNCCNC/C=C/c1ccccc1
inactive: [1] 46.1% | [2] 22.6% | [3] 40.8% | [4] 35% | [5] 35.3% | [6] 47.5%

OCC1CC2c3ccccc3C1c1ccccc12 (centres undefined)
inactive: [1] -12% | [2] -22.1% | [3] -12.1% | [4] -0.05% | [5] -28.4% | [6] -6.75%

O=C(O)c1cccc(F)c1C(=O)O
inactive: [1] -4.5% | [2] -3.65% | [3] -1.5% | [4] -20.4% | [5] -2.95% | [6] 7.3%

CN(C)CCCn1c2ccccc2c2cnccc21
inactive: [1] 0.5% | [2] -10.9% | [3] -17.6% | [4] -54.5% | [5] -48.2% | [6] 14.8%

C\C(=C/C(=N/N=C\c1ccccc1O)c1ccccc1)c1ccccc1
inactive: [1] 13.8% | [2] 10.9% | [3] -4.45% | [4] -3.5% | [5] 5.6% | [6] 5.15%

O=C(CN1CCCc2ccccc21)c1ccccc1
inactive: [1] 6.75% | [2] 6.7% | [3] 4.55% | [4] 10.3% | [5] 19% | [6] 10.4%

O=C1c2ccccc2C2(O)NC(=S)N(c3ccccc3)C12O (centres undefined)
inactive: [1] -14.2% | [2] -20.8% | [3] 4.95% | [4] 15.4% | [5] 6.2% | [6] -2.1%

CSc1cccc(NC(=S)NN/C(=N/S(=O)(=O)c2ccccc2)N2CCCC2)c1
inactive: [1] 6.3% | [2] -17.6% | [3] -1.35% | [4] 2.3% | [5] -2.9% | [6] -1.2%

CC12CCC(C/C1=N\O)C2(C)CBr (centres undefined)
inactive: [1] 13.4% | [2] -2.15% | [3] -4.35% | [4] -1.1% | [5] -2.3% | [6] 5.1%

Cc1ncc2c(n1)NC(=O)NC2
inactive: [1] 17.1% | [2] 13.5% | [3] -16.6% | [4] 0.9% | [5] -23.1% | [6] -13.9%

CCC(CC)(Cc1ccccc1)C(=O)O
inactive: [1] 9.65% | [2] -17.7% | [3] 12.7% | [4] 1.65% | [5] 11.7% | [6] 36.4%

Cc1cc(O)c2c(c1)C(=O)C=CC2=O
inactive: [1] 6.7% | [2] 5.2% | [3] 1.3% | [4] 4.15% | [5] 10.3% | [6] -25.9%

CCN(CC)CCC(=O)c1ccc(OC)cc1
inactive: [1] 7.95% | [2] 16.3% | [3] 2.45% | [4] 23.4% | [5] 7.55% | [6] 8.15%

CC(C)(C)N1COCC(COc2ccc(Cl)cc2)OC1 (centres undefined)
inactive: [1] -13.3% | [2] -3.5% | [3] 4.95% | [4] 11.4% | [5] -16.1% | [6] 24.8%

Cc1cc(C)c(C(=O)/C(O)=C/c2ccccc2)c(C)c1
inactive: [1] -13.7% | [2] -7.7% | [3] 1.2% | [4] 9.95% | [5] -45.5% | [6] -14.2%

CCOC(=O)c1[nH]n(-c2ccccc2)c(=O)c1/C=N/C(=S)Nc1ccccc1
inactive: [1] -22.3% | [2] -10.6% | [3] -16.6% | [4] -11.8% | [5] -21.3% | [6] -7.85%

CCC1(CC)C(=O)NN(C(=O)c2ccccc2)C1=O
inactive: [1] 19.3% | [2] -20.1% | [3] 28.4% | [4] 13.6% | [5] -4.45% | [6] -43.4%

CC(=O)O/C1=C\CCCCCCCCCC1
inactive: [1] 6.95% | [2] -27.5% | [3] 28.3% | [4] 18.9% | [5] 13.5% | [6] -1.45%

CC1CC=[N+]([O-])C1(C)C (centres undefined)
inactive: [1] -6.6% | [2] -18.1% | [3] 14.2% | [4] -12.2% | [5] 16.7% | [6] -11.1%

O=C(Nc1ccc(Cl)cc1)Nc1nnc(-c2cccc(-c3nnc(NC(=O)Nc4ccc(Cl)cc4)o3)c2)o1
inactive: [1] 39.1% | [2] 34.3% | [3] 36.4% | [4] 21.7% | [5] -3.5% | [6] 14%
